KDM5B inh: Primary screen for KDM5B Histone Demethylases FDH-coupled qHTS; Potency, µM (top dose mostly 57.7 µM), most hits filed as inhibitors; hit rate 2.6% among 220,000; KDM5B demethylase, FDH-coupled NADH fluorescence (FDH is formaldehyde dehydrogenase); AID 1347165, 2019; Lysine-specific demethylase 5B (Homo sapiens), Q9UGL1; active = well fitted inhibition curve with a large enough effect; note: 0% is about no effect; nearly all actives have a fitted effect of over 70% in size
Target sequence (Q9UGL1 whole entry, looked up): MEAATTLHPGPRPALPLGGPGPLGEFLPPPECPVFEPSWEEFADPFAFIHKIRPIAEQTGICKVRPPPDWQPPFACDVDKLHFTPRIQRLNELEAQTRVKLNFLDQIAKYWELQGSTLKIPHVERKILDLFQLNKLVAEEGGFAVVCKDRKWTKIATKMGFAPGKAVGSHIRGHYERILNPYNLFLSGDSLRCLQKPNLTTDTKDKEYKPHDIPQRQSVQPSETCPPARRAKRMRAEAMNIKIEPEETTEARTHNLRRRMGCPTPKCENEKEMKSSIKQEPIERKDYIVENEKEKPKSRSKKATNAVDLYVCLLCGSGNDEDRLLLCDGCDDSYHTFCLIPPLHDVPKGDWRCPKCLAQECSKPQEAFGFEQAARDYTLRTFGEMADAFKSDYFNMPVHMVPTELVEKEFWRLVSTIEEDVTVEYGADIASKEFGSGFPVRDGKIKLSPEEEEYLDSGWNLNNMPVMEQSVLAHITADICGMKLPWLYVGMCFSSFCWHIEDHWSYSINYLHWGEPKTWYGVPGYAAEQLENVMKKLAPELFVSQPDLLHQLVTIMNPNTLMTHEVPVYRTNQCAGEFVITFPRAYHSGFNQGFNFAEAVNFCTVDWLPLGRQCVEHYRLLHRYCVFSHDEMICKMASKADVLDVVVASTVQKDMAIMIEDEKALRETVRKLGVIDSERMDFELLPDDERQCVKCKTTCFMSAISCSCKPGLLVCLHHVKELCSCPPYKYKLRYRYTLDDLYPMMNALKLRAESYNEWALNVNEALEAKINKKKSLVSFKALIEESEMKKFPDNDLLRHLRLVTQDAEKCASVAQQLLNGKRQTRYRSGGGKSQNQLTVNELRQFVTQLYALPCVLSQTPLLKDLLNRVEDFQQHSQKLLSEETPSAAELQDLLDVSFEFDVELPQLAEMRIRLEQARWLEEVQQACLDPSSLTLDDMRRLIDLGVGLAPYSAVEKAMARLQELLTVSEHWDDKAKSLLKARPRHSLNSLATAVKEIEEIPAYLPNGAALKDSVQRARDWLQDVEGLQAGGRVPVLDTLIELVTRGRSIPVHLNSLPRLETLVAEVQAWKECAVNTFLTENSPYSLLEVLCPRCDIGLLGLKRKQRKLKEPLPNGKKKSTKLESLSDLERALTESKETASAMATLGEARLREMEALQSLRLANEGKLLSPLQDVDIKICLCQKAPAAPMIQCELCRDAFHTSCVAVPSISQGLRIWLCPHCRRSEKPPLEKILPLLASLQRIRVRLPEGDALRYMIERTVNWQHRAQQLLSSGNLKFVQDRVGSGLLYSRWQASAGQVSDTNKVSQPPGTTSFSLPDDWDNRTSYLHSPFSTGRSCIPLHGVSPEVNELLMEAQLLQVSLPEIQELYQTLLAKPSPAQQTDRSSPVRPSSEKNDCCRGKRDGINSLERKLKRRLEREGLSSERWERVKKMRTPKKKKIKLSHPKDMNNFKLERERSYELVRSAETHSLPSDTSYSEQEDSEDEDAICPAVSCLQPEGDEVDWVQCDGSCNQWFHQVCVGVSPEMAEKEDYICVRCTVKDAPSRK
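Here, H3K4me3 peptide (12.5 µM in substrate mix) is demethylated by KDM5BΔAP, 200 nM final, after 10 min compound exposure. Formaldehyde product is coupled through FDH (0.25 U/mL in mix) to NADH fluorescence; 30-min ΔRFU feeds dose-response curves.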
Starred values were filed as active, the others as inactive; i = inactive. The entries come from a sample that favours hits as a whole. Potency is the fitted concentration of half-maximal effect.

SMILES | KDM5B inh
COc1ccc(-c2nc(-c3c(C)noc3C)cc3c2cc(-c2ccccc2)n3C)cn1 | 28µM*
O=C(NCC1Cn2cccc2C(=O)N1Cc1ccccc1)C1CCC1 (stereo not given) | i
Cc1cn2nc(C(=O)NCC3CCCO3)cc2c(=O)[nH]1 (stereo not given) | i
CCOCCn1c(=O)c2c(nc(-n3nc(CC)cc3CC)n2C)n(C)c1=O | i
O=c1c2nc(-c3ccc(Cl)cc3)ccc2ncn1Cc1ccccn1 | 35µM*
O=C(c1ccc(C(F)(F)F)cc1)N1CCCC2(C1)C(=NC1CCCC1)NC(=O)N2c1cccnc1 (stereo not given) | i
CC(C)(C)CC(=O)N1CCN2C(=O)c3cc(Br)ccc3NC(=O)[C@H]2C1 | i
Cc1cc(NC(=O)CCc2ncc(-c3ccc(F)cc3F)o2)no1 | i
CCOc1ccc(CC(=O)N2CCC[C@H]2c2nc(-c3ccc(OC)c(OC)c3)no2)cc1OCC | i
C=CCNc1nc(C(=O)OCC(=O)N(Cc2ccccc2)C(C)C)cs1 | i
O=C(O)c1cc(C2CC2)nc2c1cnn2-c1ccc(F)cc1 | i
O=c1[nH]c2ccc(-c3csc(NC4CCCC4)n3)cc2[nH]1 | i
Cc1nn(CC(=O)O)c(=O)c2nc(-c3ccccc3)sc12 | 32µM*
COc1ccc(-c2cc3c(=O)n(CCNC(=O)c4cccc5[nH]ccc45)ccn3n2)cc1 | 22µM*
O=C(c1nc(-c2ccc(Cl)nc2)c2ccccn12)N1CCOCC1 | 14µM*
Cc1noc([C@@H](C)NC(=O)c2ccc(Cl)cc2)c1C(=O)O | i
CCCC(=O)Nc1ccccc1C(C)CC (stereo not given) | i
CN(Cc1ccc(F)cc1)c1ccc2ncc(Nc3ccnc(N4CCOCC4)c3)n2n1 | 28µM*
O=C(Nc1nn(Cc2c(Cl)cccc2Cl)cc1Cl)c1nc2ncccn2n1 | i
Cc1ccc2nc(CN3CCCC(CO)(CC4CC4)C3)cn2c1 (stereo not given) | 22µM*
O=C(Nc1cccc(Cl)c1)C1CC(c2ccccc2)=NO1 (stereo not given) | i
Cc1cccc(NC(=O)C(C#N)C(=O)CC(C)C)c1 (stereo not given) | i
Cc1cc(C(=O)Nc2ccccc2)c2ccccc2n1 | i
CC(NCC(=O)NC1(C#N)CCCCCC1)c1ccc(Cl)cc1Cl (stereo not given) | i
CCC(CC)(CC(=O)Nc1ccccc1CO)C(=O)O | i
SMILES | KDM5B inh
CCOC(=O)c1[nH]c(C)c(C(=O)OC(C)C(=O)OC)c1C (stereo not given) | i
Cc1cc(C)c(CNC(=O)c2cc(-c3ccccc3)cc3c2OCCN3C)c(=O)[nH]1 | 32µM*
CCS(=O)(=O)c1ccc(Cc2ccc(S(=O)(=O)CC)cc2)cc1 | i
COCCNC(=O)CSc1cc(C)c2ccc(OC)cc2n1 | i
CN1C(=O)c2cccn2CC1CNC(=O)c1cn[nH]c1-c1ccc(F)cc1 (stereo not given) | i
Cc1ccc(C2=NC3(CCN(C)CC3)N=C2SCC(=O)Nc2ccc(F)cc2F)cc1 | i
CC1(C(=O)O)CCCCC(=O)N1 (stereo not given) | i
CC(C)c1noc(-c2ccn3c(CNC(=O)Cc4ccc(F)cc4)nnc3c2)n1 | i
CN(Cc1ccc(Cl)cc1)C(=O)c1ccc(Cl)c(S(=O)(=O)NC2CC2)c1 | i
CC(C)OCc1ccccc1CNS(=O)(=O)c1ccc(Cl)cc1C(F)(F)F | i
O=C(Cn1nc(-c2ccccc2F)ccc1=O)NCc1cccnc1 | i
CCNC(=O)c1cc2cc(N(C)S(C)(=O)=O)ccc2s1 | i
CC(NC(=O)CNC(N)=O)c1cccc(C(F)(F)F)c1 (stereo not given) | i
O=C(Nc1ccc(F)cc1)c1[nH]c2ccccc2c1Cl | i
COc1ccccc1-c1cn2c(n1)CO[C@@H](CNC(=O)c1ccc(Cl)cc1)C2 | i
O=C(c1cc(F)cc(F)c1)N1CCC(Oc2ncccc2C(=O)N2CCCCC2)C1 (stereo not given) | i
O=c1c2nc(-c3ccc(O)c(F)c3)ccc2ncn1-c1ccc(F)cc1F | i
COC(=O)c1ccc(C(=O)OC)c(NC(=O)COC(=O)CC2Sc3ccccc3NC2=O)c1 (stereo not given) | i
CC1(C(=O)N2CCN(c3ccccn3)CC2)CCOCC1 | 112µM*
CCOc1nc2ccccc2nc1N1CCC(C(=O)Nc2ccc(C(C)C)cc2)CC1 | i
COc1cc(-c2onc(C)c2C(=O)NCCc2cccs2)cc(OC)c1OC | 22µM*
COc1ccc(Cl)cc1NC(=O)CCC1CCCN(S(=O)(=O)C2CC2)C1 (stereo not given) | i
CN(C)C(=O)c1ccc2c(c1)NC(=O)CS2 | i
O=c1ccc2ccc(OCc3nc(-c4ccccc4)no3)cc2o1 | i
CC(=O)N1C[C@H](NC(=O)c2cc3c(n(C)c2=O)CCCC3)[C@@H](C2CC2)C1 | 28µM*
